The source of these data is PubChem BioAssay (Tox21).

Test [1] in a line: qHTS assay to identify small molecule antagonists of the thyroid receptor (TR) signaling pathway - cell viability counter screen (AID 743064). Note: nearly all actives have a fitted effect of over 50% in size. Note: potency is the fitted concentration of half-maximal effect. Put shortly: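 GH3.TRE-Luc cells, 4 h pre-plating; cpd + T3 1 nM final; 37 °C 23.5 h; CellTiter-Fluor 30 min; fluorescence read.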
Background: qHTS replaces the single test concentration by a dilution series.

A short description of test [2]: qHTS assay to identify small molecule antagonists of the thyroid receptor (TR) signaling pathway (AID 743065). Note: nearly all actives have a fitted effect of over 55% in size. Note: potency is the fitted concentration of half-maximal effect. Put shortly:
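GH3.TRE-Luc rat pituitary cells carrying two TR response elements driving luciferase were plated for 4 h, given compound plus 1 nM T3 (final), and incubated 23.5 h at 37 C. ONE-Glo luminescence measured reporter inhibition; CellTiter-Fluor fluorescence tracked cytotoxicity.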

The test system of test [3] is thyroid hormone receptor (rat, GH3 cells). Kind of test: qHTS assay to identify small molecule agonists of the thyroid receptor (TR) signaling pathway (AID 743066; calls by dose curve).
Test [4] has as its target Estrogen receptor (Homo sapiens) (UniProt P03372). Nature of the test: qHTS assay to identify small molecule antagonists of the estrogen receptor alpha (ER-alpha) signaling pathway (AID 743069; active = well fitted curve in the direction sought with a large enough effect in the signal ratio in the repeat runs, not every such curve was filed as active; inconclusive = weak or mixed curves, or effect the other way; inactive = no such curve, though single readings can be large or run the other way; the % refers to the signal ratio; note: potency is the fitted concentration of half-maximal effect). Put shortly:
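Screening used a UAS-driven beta-lactamase reporter integrated into HEK293 cells expressing ER-alpha, stimulated with 17beta-estradiol alongside test compounds over 18 hr at 37C; signal came from LiveBLAzer B/G FRET fluorescence.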

Test [5] in a line: qHTS assay to identify small molecule antagonists of the estrogen receptor alpha (ER-alpha) signaling pathway - cell viability counter screen (AID 743074; calls by dose curve; note: nearly all actives have a fitted effect of over 45% in size; note: potency is the fitted concentration of half-maximal effect).
Test [6] has as its target Estrogen receptor (Homo sapiens) (UniProt P03372). Kind of test: qHTS assay to identify small molecule agonists of the estrogen receptor alpha (ER-alpha) signaling pathway (AID 743075; calls by dose curve; note: potency is the fitted concentration of half-maximal effect).
Test [7] shares this target. Kind of test: qHTS assay to identify small molecule agonists of the estrogen receptor alpha (ER-alpha) signaling pathway using the BG1 cell line (AID 743079). Note: nearly all actives have a fitted effect of over 20% in size. Note: potency is the fitted concentration of half-maximal effect. The conditions noted are these: BG1Luc4E2 cells, ERE-luciferase agonist, 22 h; activation: at 70.3 µM (top of the series).
The nature of test [8]: qHTS assay to identify small molecule antagonists of the estrogen receptor alpha (ER-alpha) signaling pathway using the BG1 cell line (AID 743080; calls by dose curve; note: nearly all actives have a fitted effect of over 25% in size; note: potency is the fitted concentration of half-maximal effect). As to conditions: BG1Luc4E2 ERE-luciferase antagonist mode, luminescence; activity change, negative = inhibition: at 70.3 µM (top of the series). Put shortly: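 Antagonist mode: compounds in DMSO were pinned onto BG1-Luc-4E2 cells alongside 17beta-estradiol agonist, incubated 21.5 h, and ERE-driven luciferase measured with ONE-Glo. Cytotoxicity was multiplexed using CellTiter-Fluor fluorescence.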

The nature of test [9]: qHTS assay to identify small molecule antagonists of the estrogen receptor alpha (ER-alpha) signaling pathway using the BG1 cell line - cell viability counter screen (AID 743081).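 Note: compound given together with 17beta-estradiol as the ER stimulus; nearly all actives have a fitted effect of over 45% in size.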 Note: potency is the fitted concentration of half-maximal effect.
The next test has as its target Aromatase (Homo sapiens) (UniProt P11511). Nature of the test: qHTS assay to identify aromatase inhibitors (AID 743083). Note: nearly all actives have a fitted effect of over 55% in size. Note: potency is the fitted concentration of half-maximal effect.

Several values for one entry are separate records, joined by “and”; a condition that tells them apart may be missing. Equal entries are not always repeated. Activity calls are given as the source filed them. Unless noted, calls come from the whole dose curve; as a rule, active = well fitted curve in the direction sought with a large enough effect in the repeat runs; inconclusive = weak or mixed curves; inactive = no such curve, though single readings can be large; an effect the other way counts as inactive or inconclusive.

Chain of Estrogen receptor (Homo sapiens) (P03372 whole entry, looked up): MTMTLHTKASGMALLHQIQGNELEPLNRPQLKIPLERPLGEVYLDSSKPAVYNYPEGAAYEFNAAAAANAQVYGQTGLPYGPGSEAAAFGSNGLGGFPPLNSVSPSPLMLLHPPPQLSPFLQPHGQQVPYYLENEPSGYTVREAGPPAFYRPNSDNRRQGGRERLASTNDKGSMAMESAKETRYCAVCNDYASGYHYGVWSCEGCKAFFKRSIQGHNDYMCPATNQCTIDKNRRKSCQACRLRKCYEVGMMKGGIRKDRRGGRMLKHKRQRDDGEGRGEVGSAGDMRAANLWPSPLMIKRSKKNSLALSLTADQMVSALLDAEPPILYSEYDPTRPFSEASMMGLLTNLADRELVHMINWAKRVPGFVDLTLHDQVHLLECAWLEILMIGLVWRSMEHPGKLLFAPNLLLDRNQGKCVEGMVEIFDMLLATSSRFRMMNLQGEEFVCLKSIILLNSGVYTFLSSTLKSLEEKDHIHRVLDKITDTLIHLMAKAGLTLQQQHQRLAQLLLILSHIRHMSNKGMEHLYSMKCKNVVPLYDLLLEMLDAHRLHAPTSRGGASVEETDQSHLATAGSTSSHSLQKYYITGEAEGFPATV
Chain of Aromatase (Homo sapiens) (P11511 whole entry, looked up): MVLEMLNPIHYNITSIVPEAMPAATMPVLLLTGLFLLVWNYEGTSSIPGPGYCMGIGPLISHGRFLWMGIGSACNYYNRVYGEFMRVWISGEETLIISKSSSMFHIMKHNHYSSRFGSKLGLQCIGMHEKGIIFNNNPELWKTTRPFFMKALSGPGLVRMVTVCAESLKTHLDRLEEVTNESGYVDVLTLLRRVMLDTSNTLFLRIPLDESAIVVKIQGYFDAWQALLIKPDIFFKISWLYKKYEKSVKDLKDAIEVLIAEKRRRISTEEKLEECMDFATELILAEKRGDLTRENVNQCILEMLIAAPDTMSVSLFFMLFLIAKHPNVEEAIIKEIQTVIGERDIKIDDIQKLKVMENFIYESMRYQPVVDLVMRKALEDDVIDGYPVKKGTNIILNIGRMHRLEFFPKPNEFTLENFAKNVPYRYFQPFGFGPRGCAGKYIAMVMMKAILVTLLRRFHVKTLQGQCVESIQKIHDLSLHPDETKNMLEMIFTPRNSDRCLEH

As to `Cn1cnc2ncnc(N)c21`, the Potency entry in [1], in test [2], in [3], in test [4], in [5] and in test [6] was “inactive” in each case. In addition, the Potency entry (in [7]; in [8]; in test [9]; with Aromatase (Homo sapiens)) was “inactive” throughout.
With `NCCCCCCNCCCCCCN`, the Potency result in test [1], in [2], in [3], in test [4], in test [5] and in test [6] was “inactive” throughout. The Potency entry (in test [7]; in test [8]; in test [9]; with Aromatase (Homo sapiens)) was “inactive” in each case.
In the case of `O=C(O)c1cccc(Cl)n1`, the Potency entry in [1], in [2], in [3], in [4], in test [5] and in test [6] was “inactive” each time. For the same compound, the Potency result (in [7]; in [8]; in test [9]; with Aromatase (Homo sapiens)) was “inactive” in each case.
Turning to `Cc1cn[nH]c1`, the Potency entry in test [1], in test [2], in [3], in [4], in [5] and in test [6] was “inactive” in each case. In addition, the Potency result (in test [7]; in test [8]; in test [9]; with Aromatase (Homo sapiens)) was “inactive” each time.
Turning to `CC1CCCNC1` (centres undefined), the Potency result in test [1], in test [2], in test [3], in [4], in [5] and in test [6] was “inactive” in each case. Besides, the Potency result (in [7]; in test [8]; in [9]; with Aromatase (Homo sapiens)) was “inactive” in each case.
With `CCCSS/C(CCO)=C(\C)N(C=O)Cc1cnc(C)nc1N`, the Potency is 26.6 µM (active) in test [1], 23.7 µM (active) in [2] and 26.6 µM (active) in the test with Aromatase (Homo sapiens). In addition, the Potency result in [3], in [4], in [5], in test [6], in [7] and in test [8] was “inactive” each time. Further, in [9], the Potency result is “inactive”.
For the compound `O=Cc1ccc(F)cc1`, the Potency result in test [1], in test [2], in test [3], in test [4], in test [5] and in test [6] was “inactive” each time. The Potency result (in [7]; in [8]; in [9]; with Aromatase (Homo sapiens)) was “inactive” each time.
In the case of `O=C(O)Cc1ccc(OCCNC[C@H](O)c2ccccc2)cc1`, the Potency result in test [1], in test [2], in test [3], in test [4], in [5] and in [6] was “inactive” in each case. Besides, the Potency result (in [7]; in test [8]; in test [9]; with Aromatase (Homo sapiens)) was “inactive” throughout.
Consider `CCc1cccc(C)c1`, for which the Potency entry in [1], in test [2], in [3], in test [4], in test [5] and in test [6] was “inactive” in each case. Moreover, the Potency result (in test [7]; in test [8]; in test [9]; with Aromatase (Homo sapiens)) was “inactive” each time.
Take `COC(=O)CC(C)CCC=C(C)C` (centres undefined): the Potency result in test [1], in test [2], in test [3], in [4], in test [5] and in [6] was “inactive” each time. The Potency entry (in test [7]; in [8]; in [9]; in the test with Aromatase (Homo sapiens)) was “inactive” each time.
For the compound `Nc1cc(Cl)c([N+](=O)[O-])cc1O`, the Potency in test [1] is 60.6 µM (active). In addition, the Potency entry in [2], in test [3], in test [4], in test [5], in [6] and in [7] was “inactive” in each case. The Potency result (in [8]; in the test with Aromatase (Homo sapiens)) was “inactive” each time.
With `CCCCCCCOC(=O)c1ccc(O)cc1`, the Potency was 61.1 µM (active) in test [1]; 61.1 µM (active) in [2]; 54.9 µM [inhibitor] (active) in [4]; 55 µM [inconclusive] (active) and 54.9 µM [inconclusive] (active) in test [6]; 15.4 µM (active) and 19.3 µM (active) in test [7]; 43.3 µM (active) in the test with Aromatase (Homo sapiens). Further, the Potency result in test [3], in test [5] and in test [9] was “inactive” each time.
`CC(C)=C1CC[C@@H](C)CC1=O`: the Potency result in [1], in test [2], in [3], in test [4], in [5] and in [6] was “inactive” in each case. For the same compound, the Potency entry (in test [9]; with Aromatase (Homo sapiens)) was “inactive” throughout.
Consider `c1ccc(Sc2ccccc2)cc1`, for which the Potency entry in test [1], in test [2], in test [3], in [4], in test [5] and in test [6] was “inactive” each time. For the same compound, the Potency entry (in [7]; in test [8]; in test [9]; with Aromatase (Homo sapiens)) was “inactive” in each case.
For `NC(=O)c1ccccc1N`, the Potency result in [1], in test [2], in [3], in test [4], in test [5] and in test [6] was “inactive” throughout. Further, the Potency entry (in test [7]; in test [8]; in test [9]; in the test with Aromatase (Homo sapiens)) was “inactive” each time.
For `CC(C)(c1cc(Br)c(OCCO)c(Br)c1)c1cc(Br)c(OCCO)c(Br)c1`, the Potency was 47.5 µM (active) in [1] and 9.47 µM (active) in [2]. The Potency result in [3] and in [6] was “inactive” throughout.
Take `CCN=C1C=CC(=C(c2ccc(N(CC)CC)cc2)c2ccc(N(CC)CC)cc2)c2ccccc21`: the Potency was 0.542 µM (active) in [1]; 0.121 µM (active) in test [2]; 38.7 µM [cytotoxic] (active) in [4]; 19.4 µM (active) in test [5]; 0.136 µM (active) in [8]; 30.5 µM (active) in [9]. Also, in the test with Aromatase (Homo sapiens), the Potency was 0.216 µM (active). Besides, the Potency entry in [3] is “inactive”.
Consider `COC(=O)[C@]1(C)CCC[C@@]2(C)[C@H]1CC=C1C=C(C(C)C)CC[C@@H]12`, for which the Potency was 48.6 µM (active) in [1] and 43.3 µM (active) in test [2]. For the same compound, the Potency entry in [3], in [5] and in [9] was “inactive” in each case.
Turning to `C/C=C/C(=O)Oc1c(CCCCCC(C)C)cc([N+](=O)[O-])cc1[N+](=O)[O-]`, the Potency is 12.2 µM (active) in test [1], 3.86 µM (active) in [2], 4.9 µM [inconclusive] (active) in test [4] and 15.4 µM (active) with Aromatase (Homo sapiens). The Potency result in test [3] was “inactive”.
For `O=C1c2c(O)ccc([N+](=O)[O-])c2C(=O)c2c([N+](=O)[O-])ccc(O)c21`, the Potency in test [1] was 6.8 µM (active); in test [2], 6.8 µM (active); in test [5] it was 38.5 µM (active); in test [9] it was 30.4 µM (active); in the test with Aromatase (Homo sapiens), 6.06 µM (active). Further, the Potency entry in test [3] is “inactive”.
